Screening data from PubChem.
T cruzi growth-1: T. cruzi proliferation inhibition; T. cruzi beta-gal in NIH3T3, GalScreen luminescence, 90 h; inhibition, % at 8.34 µM; 77,000 tested, 5.9% active; AID 624255;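 active = mean inhibition above about 93%, with at least 55% of replicates each passing it, limit read from the data, passing the limit was not always enough; inconclusive = only one of those two conditions holds; inactive = neither condition holds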
C diff HTS: blocks growth of Clostridium difficile | AID 1259249 | Clostridium difficile clinical isolate growth, OD600, 24 h; hits give low values | 86,000 tested, 0.25% active | growth activity, negative = inhibition, % at 16 µg/mL (by protocol);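 active = mean growth activity at or below -80% and every replicate also at or below -80%; inconclusive = mean at or below -80% but some replicate above -80%; inactive = mean growth activity above -80%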;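 also: 0% = DMSO wells and -100% = levofloxacin 16 µg/mL wells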
Pf Dd2 inh: inhibitors of Plasmodium falciparum Dd2 growth; activity change, % at 10 µM; P. falciparum Dd2 growth, SYBR Green, 72 h; hits give low values; 94,000 tested, 2.3% active; AID 1159554; in the data active = activity change below about -80%; inconclusive = no clear call, values can overlap the other calls
T cruzi growth-2: Trypanosoma cruzi proliferation inhibition; shares compounds with T cruzi growth-1; T. cruzi beta-gal in NIH3T3, GalScreen luminescence, 90 h; inhibition, % at 8.35 µM; 5,600 tested, 72% active; AID 651739;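 active = mean replicate inhibition above about 95% and at least 55% of replicates individually reaching it, limit read from the data; inconclusive = only one of the two criteria is met; inactive = neither criterion is met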
T cruzi growth-3: blocks T. cruzi growth in NIH3T3 host cells | shares compounds with T cruzi growth-1 | 5,600 tested, 21% active | inhibition, % at 2.09 µM | T. cruzi beta-gal in NIH3T3, GalScreen luminescence, 90 h;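 active = mean inhibition above about 95%, with at least 55% of replicates also reaching it, limit read from the data; inconclusive = meets just one of the two conditions; inactive = meets neither condition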;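 also: plate controls were neutral control median for no effect and positive control median for full effect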
NIH3T3 tox: kills mouse NIH/3T3 fibroblasts | shares compounds with T cruzi growth-1 | NIH/3T3 viability, CellTiter-Glo ATP luminescence, 90 h | cytotoxicity (signal decrease), % at 8.35 µM | 5,600 tested, 14% active;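 active = mean signal decrease across replicates above about 35% based on untreated-well scatter, with enough replicates individually passing, limit read from the data; inconclusive = no rule stated though some were filed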;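 also: 0% = median of neutral control wells and 100% = median of positive control wells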
3T3 cytotox 2: cytotoxicity in mouse NIH/3T3 fibroblasts; shares compounds with T cruzi growth-1; NIH/3T3 viability, CellTiter-Glo ATP luminescence, 90 h; inhibition, % at 24.9 µM; 5,600 tested, 56% active;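 active = mean loss of cell viability signal at or above a set limit, and enough replicates individually reaching it; inconclusive = meets only the mean limit or only the replicate share; inactive = meets neither condition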;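 also: 0% = median of neutral control wells and 100% = median of positive control wells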
* marks the source's active call; other numbers are inactive results; ? = inconclusive; / = no result shown. Compounds with a hit are over-represented: about 6.7% of the library has one in this group of screens.

SMILES	T cruzi growth-1	C diff HTS	Pf Dd2 inh	T cruzi growth-2	T cruzi growth-3	NIH3T3 tox	3T3 cytotox 2
C[C@H]1CCCCO[C@H](CN(C)S(=O)(=O)c2ccc(F)cc2)[C@@H](C)CN([C@@H](C)CO)C(=O)c2cc(NC(=O)Nc3ccc4c(c3)OCO4)ccc2O1	79	-1	-76	/	/	/	/
C[C@H]1CN([C@@H](C)CO)C(=O)c2cc(-c3ccc(F)cc3)cnc2O[C@@H]1CN(C)C(=O)c1ccncc1	36	/	7	/	/	/	/
COc1ccc(S(=O)(=O)Nc2cccc3c2O[C@H](CN(C)C(=O)Nc2ccc(F)cc2)[C@@H](C)CN([C@@H](C)CO)C3=O)cc1	17	/	-14	/	/	/	/
C/C=C/c1ccccc1[C@@H]1[C@@H](C#N)N(C(=O)CN2CCOCC2)[C@@H]1CO	/	-4	42	/	/	/	/
C[C@@H]1CCCCO[C@H](CN(C)C(=O)Nc2ccc3c(c2)OCO3)[C@H](C)CN([C@H](C)CO)C(=O)c2cc(NC(=O)Nc3ccccc3)ccc2O1	108*	13	-47	111*	15	-29	-23
C[C@H](CO)N1C[C@H](C)[C@H](CN(C)C(=O)NC2CCCCC2)OCCCC[C@H](C)Oc2ccc(N(C)C)cc2C1=O	111*	5	-52	52	20	-19	-37
O=C1c2ccccc2[C@@]2(Cc3ccccc3N(Cc3ccccc3)C2=O)[C@H](c2ccc(CO)cc2)N1C1CCCCC1	/	-10	/	/	/	/	/
CO[C@@H]1CN(C)C(=O)c2ccc(NC(=O)NC(C)C)cc2OC[C@@H](C)N(Cc2cncnc2)C[C@H]1C	-2	/	/	/	/	/	/
CC(C)NC(=O)N(C)C[C@@H]1OCCCC[C@H](C)Oc2ccc(NC(=O)c3ccccc3)cc2C(=O)N([C@@H](C)CO)C[C@@H]1C	54	-3	-56	/	/	/	/
CCCC#Cc1ccc([C@H]2[C@@H](CO)N3CCCCN(CC4CCOCC4)C[C@@H]23)cc1	100	7	-40	/	/	/	/
Cc1ccc(S(=O)(=O)N(C)C[C@@H]2OCCCC[C@@H](C)Oc3ccc(NS(=O)(=O)c4cccs4)cc3C(=O)N([C@@H](C)CO)C[C@@H]2C)cc1	103*	/	-74	104*	70	12	-2
CN(C)C(=O)c1ccc(-c2ccc(C3[C@@H]4CN(Cc5cccnc5)C[C@H]3N4)cc2)cc1 (stereo partly drawn)	/	-7	-16	/	/	/	/
C[C@@H]1CN([C@H](C)CO)C(=O)c2cccc(NC(=O)Nc3cccc4ccccc34)c2O[C@H]1CN(C)C(=O)Nc1ccc2c(c1)OCO2	66	-6	-19	/	/	/	/
C[C@@H]1CCCCO[C@@H](CN(C)Cc2ccc3c(c2)OCO3)[C@@H](C)CN([C@H](C)CO)C(=O)c2cc(NC(=O)Nc3ccc(C(F)(F)F)cc3)ccc2O1	127*	-5	-4	90	110*	1	17
COc1ccc(NC(=O)N2CCCCN3[C@@H](CO)[C@H](c4ccc(C#Cc5ccccc5)cc4)[C@@H]3C2)cc1	67	-3	-75	/	/	/	/
OC[C@@H]1[C@H](c2ccc(C3=CCCC3)cc2)[C@H]2CN(Cc3cncnc3)CCCCN12	?	0	-27	88	69	14	46*
C[C@H]1CN([C@@H](C)CO)C(=O)c2cc(C#CC3CCCC3)cnc2O[C@@H]1CN(C)Cc1ccncc1	-107	0	-17	/	/	/	/
O=C(C1CCOCC1)N1C[C@@H]2N[C@H](C1)C2c1ccc(-c2cccc(F)c2)cc1 (stereo partly drawn)	/	-7	-5	/	/	/	/
COc1ccc2c3c(n(C)c2c1)[C@H](CO)N(C(=O)C1CCC1)CC31CCN(C)CC1	/	4	6	/	/	/	/
C[C@H](CO)N1C[C@H](C)[C@H](CN(C)C(=O)Nc2ccc(F)cc2)Oc2ccc(NS(=O)(=O)c3cn(C)cn3)cc2C1=O	45	/	40	/	/	/	/
C[C@H](CO)N1C[C@H](C)[C@H](CN(C)C(=O)Nc2cc(F)ccc2F)Oc2cc(C#CC3CC3)ccc2S1(=O)=O	117*	/	-64	112*	45	4	25
CN(C)CC(=O)N1[C@@H](C#N)[C@H](c2ccc(C#CC3CCCCC3)cc2)[C@@H]1CO	102*	0	-32	98*	38	20	104*
C[C@H](CO)N1C[C@H](C)[C@@H](CN(C)Cc2ccc(Cl)c(Cl)c2)OCCCC[C@H](C)Oc2ccc(NC(=O)Nc3cccc4ccccc34)cc2C1=O	122*	-12	-4	111*	106*	24	16
CC=Cc1ccc2n(c1=O)C[C@H]1[C@H](CO)[C@@H](C(=O)N[C@H](C)c3ccccc3)[C@@H]2N1Cc1ccncc1 (mixture of isomers)	25	-6	-4	/	/	/	/
C[C@@H]1CN([C@H](C)CO)C(=O)Cc2cc(NC(=O)Nc3cccc4ccccc34)ccc2O[C@@H]1CN(C)Cc1ccc(Oc2ccccc2)cc1	82	2	15	/	/	/	/
SMILES	T cruzi growth-1	C diff HTS	Pf Dd2 inh	T cruzi growth-2	T cruzi growth-3	NIH3T3 tox	3T3 cytotox 2
OC[C@H]1[C@H](c2ccc(C#Cc3ccccc3)cc2)[C@H]2CN(CC3CCOCC3)CCCCN21	102*	2	-57	109*	87	76*	105*
O=C(N[C@H]1C=C[C@H](CC(=O)N2CCCCC2)O[C@@H]1CO)c1ccccn1	-31	/	1	/	/	/	/
CC(C)NC(=O)N[C@H]1CC[C@@H](CCNS(=O)(=O)c2ccc(Cl)cc2)O[C@@H]1CO	-66	6	-6	/	/	/	/
C[C@@H]1CCCCO[C@@H](CN(C)C(=O)Nc2cccc3ccccc23)[C@H](C)CN([C@H](C)CO)C(=O)c2cc(NS(=O)(=O)c3cccs3)ccc2O1	105*	8	-24	105*	106*	-33	-17
CC(C)NC(=O)N(C)C[C@H]1OCCCC[C@@H](C)Oc2ccc(NC(=O)c3ccncc3)cc2C(=O)N([C@@H](C)CO)C[C@H]1C	51	-3	19	/	/	/	/
C[C@H]1CN([C@@H](C)CO)C(=O)c2cc(C#Cc3ccncc3)cnc2O[C@H]1CN(C)S(=O)(=O)c1ccccc1F	35	12	-12	/	/	/	/
CN(C)CC(=O)N[C@@H]1C=C[C@H](CC(=O)NCc2ccccc2F)O[C@H]1CO	-60	1	9	/	/	/	/
OC[C@@H]1[C@@H](c2ccc(-c3cccc(F)c3)cc2)[C@@H]2CN(Cc3cncnc3)CCCCN12	30	0	16	/	/	/	/
CCC(=O)N1CCCCN2[C@@H](CO)[C@H](c3ccc(-c4ccc(F)cc4)cc3)[C@@H]2C1	101*	0	16	83	62	21	61*
C[C@@H]1CCCCO[C@H](CN(C)C(=O)c2ccncc2)[C@@H](C)CN([C@@H](C)CO)C(=O)c2cc(N(C)C)ccc2O1	48	-2	20	/	/	/	/
Cc1cccc(-c2ccc([C@@H]3[C@@H](CO)N4CCCCN(S(=O)(=O)c5cn(C)cn5)C[C@@H]34)cc2)c1	?	1	-1	83	-22	32	82*
